In article PMC7862700, “An all-to-all approach to the identification of sequence-specific readers for epigenetic DNA modifications on cytosine”:

Key:
Experiment in all cases: DAPPL (digital affinity profiling via proximity ligation, sequencing); 10 mM Tris-HCl pH 7.5, 50 mM NaCl, 1 mM DTT, 4% glycerol, room temperature, 30 min; GST-TFs on glutathione beads, 16-mer random dsDNA library, 0.1% formaldehyde crosslink after washing; high values mean tight binding
FEV = target: T1, FEV (Homo sapiens, UniProt Q99581 1-238); settings: protein: recombinant; tags: N-terminal GST; dsDNA, one strand shown
T1 sequence: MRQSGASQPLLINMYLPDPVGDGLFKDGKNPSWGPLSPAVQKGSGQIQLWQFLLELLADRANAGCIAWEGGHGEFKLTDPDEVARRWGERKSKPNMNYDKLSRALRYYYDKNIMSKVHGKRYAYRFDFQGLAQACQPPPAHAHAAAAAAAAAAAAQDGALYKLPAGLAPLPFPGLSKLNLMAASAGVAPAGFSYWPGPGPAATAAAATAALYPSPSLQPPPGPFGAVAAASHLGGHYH
Outline: (§1)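 After expression in yeast as GST fusions, human transcription factors were bound to glutathione beads, DNA-barcoded and mixed with a tag-only sample. The pools were incubated with 200 nmole of a 16-mer random double-stranded DNA library in Tris/NaCl/DTT/glycerol buffer (30 min, room temperature), washed and crosslinked with 0.1% formaldehyde. Proximity ligation with BsaI/T4 ligase ran for 1 h at 37 °C, before PCR amplification and sequencing on an Illumina NextSeq500. Binding signal is a hexamer's read frequency for a factor divided by its frequency for the tag-only sample.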

ETV5 = ETV5 (Homo sapiens, UniProt P41161 1-510); settings: protein: recombinant; tags: N-terminal GST; dsDNA, one strand shown
Outline: as §1

HSF1 = HSF1 (Homo sapiens, UniProt Q00613 1-529); settings: protein: recombinant; tags: N-terminal GST; chain copies: 3; dsDNA, one strand shown
Outline: as §1

SPIC = target: T2, SPIC (Homo sapiens, UniProt Q8N5J4 1-248); settings: protein: recombinant; tags: N-terminal GST; dsDNA, one strand shown
T2 sequence: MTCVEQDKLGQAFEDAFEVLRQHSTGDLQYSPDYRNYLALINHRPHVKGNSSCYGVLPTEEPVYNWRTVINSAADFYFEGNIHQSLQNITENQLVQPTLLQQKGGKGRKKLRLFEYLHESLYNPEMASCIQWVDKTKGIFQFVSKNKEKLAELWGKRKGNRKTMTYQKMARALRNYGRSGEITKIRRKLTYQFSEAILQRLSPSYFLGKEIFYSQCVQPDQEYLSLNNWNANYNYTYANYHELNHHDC
Outline: as §1

ELF4 = ELF4 (Homo sapiens, UniProt Q99607 1-663); settings: protein: recombinant; tags: N-terminal GST; dsDNA, one strand shown
Outline: as §1

ELK4 = target: T3, ELK4 (Homo sapiens, UniProt P28324-2 1-405); settings: protein: recombinant; tags: N-terminal GST; dsDNA, one strand shown
T3 sequence: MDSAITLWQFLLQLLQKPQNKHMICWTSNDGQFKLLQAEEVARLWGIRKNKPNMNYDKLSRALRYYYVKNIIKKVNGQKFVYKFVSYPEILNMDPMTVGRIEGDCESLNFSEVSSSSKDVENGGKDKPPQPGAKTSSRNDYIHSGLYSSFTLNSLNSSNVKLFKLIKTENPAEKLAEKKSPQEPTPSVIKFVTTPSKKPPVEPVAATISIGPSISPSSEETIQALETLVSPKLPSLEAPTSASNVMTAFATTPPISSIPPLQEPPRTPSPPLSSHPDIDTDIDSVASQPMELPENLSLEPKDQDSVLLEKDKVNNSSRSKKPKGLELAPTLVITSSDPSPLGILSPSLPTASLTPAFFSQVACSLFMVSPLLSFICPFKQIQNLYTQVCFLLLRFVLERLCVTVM
Outline: as §1

ETV2 = target: T4, ETV2 (Homo sapiens, UniProt O00321 1-342); settings: protein: recombinant; tags: N-terminal GST; dsDNA, one strand shown
T4 sequence: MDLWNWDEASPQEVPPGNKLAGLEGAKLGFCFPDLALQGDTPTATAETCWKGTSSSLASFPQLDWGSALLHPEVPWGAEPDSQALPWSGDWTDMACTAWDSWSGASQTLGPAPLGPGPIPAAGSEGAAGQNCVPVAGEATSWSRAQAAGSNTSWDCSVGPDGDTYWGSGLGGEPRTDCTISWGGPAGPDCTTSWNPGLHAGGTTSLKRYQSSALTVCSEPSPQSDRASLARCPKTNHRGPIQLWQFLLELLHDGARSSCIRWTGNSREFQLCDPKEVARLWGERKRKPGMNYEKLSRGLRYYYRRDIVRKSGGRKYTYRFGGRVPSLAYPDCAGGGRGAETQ
Outline: as §1

ELF3 = target: T5, ELF3 (Homo sapiens, UniProt P78545 1-371); settings: protein: recombinant; tags: N-terminal GST; dsDNA, one strand shown
T5 sequence: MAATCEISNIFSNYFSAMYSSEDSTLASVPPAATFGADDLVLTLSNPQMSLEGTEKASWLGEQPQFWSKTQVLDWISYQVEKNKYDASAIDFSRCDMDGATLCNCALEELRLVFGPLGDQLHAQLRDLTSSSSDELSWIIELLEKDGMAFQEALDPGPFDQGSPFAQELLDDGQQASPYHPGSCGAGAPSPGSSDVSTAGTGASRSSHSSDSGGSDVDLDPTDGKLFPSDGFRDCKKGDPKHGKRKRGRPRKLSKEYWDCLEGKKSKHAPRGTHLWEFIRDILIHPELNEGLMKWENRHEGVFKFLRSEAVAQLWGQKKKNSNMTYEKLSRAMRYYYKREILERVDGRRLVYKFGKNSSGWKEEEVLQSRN
Outline: as §1

CRX = CRX (Homo sapiens, UniProt O43186 1-299); settings: protein: recombinant; tags: N-terminal GST; dsDNA, one strand shown
Outline: as §1

ETV1 = ETV1 (Homo sapiens, UniProt P50549 1-477); settings: protein: recombinant; tags: N-terminal GST; dsDNA, one strand shown
Outline: as §1

Chain of CRX (O43186 whole entry): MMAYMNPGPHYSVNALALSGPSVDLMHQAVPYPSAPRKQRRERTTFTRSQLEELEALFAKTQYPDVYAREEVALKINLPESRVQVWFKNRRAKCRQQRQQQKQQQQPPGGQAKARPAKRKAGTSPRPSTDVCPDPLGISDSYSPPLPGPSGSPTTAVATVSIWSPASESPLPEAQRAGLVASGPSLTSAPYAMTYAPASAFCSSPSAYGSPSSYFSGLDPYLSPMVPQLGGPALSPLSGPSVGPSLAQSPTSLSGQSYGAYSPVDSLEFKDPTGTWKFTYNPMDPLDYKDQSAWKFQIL
Chain of ELF4 (Q99607 whole entry): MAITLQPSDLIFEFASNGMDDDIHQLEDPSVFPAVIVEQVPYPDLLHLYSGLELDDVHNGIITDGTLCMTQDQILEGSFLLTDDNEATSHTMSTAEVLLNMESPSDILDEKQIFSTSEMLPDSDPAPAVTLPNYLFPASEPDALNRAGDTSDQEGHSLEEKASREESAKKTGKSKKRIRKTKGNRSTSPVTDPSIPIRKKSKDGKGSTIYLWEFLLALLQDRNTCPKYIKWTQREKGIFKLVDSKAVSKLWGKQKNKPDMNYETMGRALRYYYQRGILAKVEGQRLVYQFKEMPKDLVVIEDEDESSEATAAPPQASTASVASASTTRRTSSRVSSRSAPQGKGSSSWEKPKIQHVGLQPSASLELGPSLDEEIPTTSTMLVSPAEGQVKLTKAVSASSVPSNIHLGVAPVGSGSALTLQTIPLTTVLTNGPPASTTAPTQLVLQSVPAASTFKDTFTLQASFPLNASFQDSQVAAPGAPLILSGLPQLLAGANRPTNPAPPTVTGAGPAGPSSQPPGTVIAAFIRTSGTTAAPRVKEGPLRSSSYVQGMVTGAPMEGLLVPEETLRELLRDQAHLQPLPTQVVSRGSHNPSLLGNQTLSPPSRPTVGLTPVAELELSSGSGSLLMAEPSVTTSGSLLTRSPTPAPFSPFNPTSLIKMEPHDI
Chain of HSF1 (Q00613 whole entry): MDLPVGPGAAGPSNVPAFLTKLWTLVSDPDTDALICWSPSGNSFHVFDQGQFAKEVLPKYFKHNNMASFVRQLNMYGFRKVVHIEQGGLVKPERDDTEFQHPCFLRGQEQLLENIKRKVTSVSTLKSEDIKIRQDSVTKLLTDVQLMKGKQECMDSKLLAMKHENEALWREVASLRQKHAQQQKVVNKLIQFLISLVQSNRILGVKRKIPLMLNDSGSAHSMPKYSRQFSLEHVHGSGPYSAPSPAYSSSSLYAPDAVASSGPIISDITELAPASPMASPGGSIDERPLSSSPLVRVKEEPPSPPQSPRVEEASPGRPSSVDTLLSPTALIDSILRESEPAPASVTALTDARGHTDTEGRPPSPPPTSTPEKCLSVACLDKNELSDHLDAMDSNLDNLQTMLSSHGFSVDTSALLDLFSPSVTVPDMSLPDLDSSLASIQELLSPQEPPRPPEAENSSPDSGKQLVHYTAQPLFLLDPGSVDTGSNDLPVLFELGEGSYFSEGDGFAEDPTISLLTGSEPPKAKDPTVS
Chain of ETV5 (P41161 whole entry): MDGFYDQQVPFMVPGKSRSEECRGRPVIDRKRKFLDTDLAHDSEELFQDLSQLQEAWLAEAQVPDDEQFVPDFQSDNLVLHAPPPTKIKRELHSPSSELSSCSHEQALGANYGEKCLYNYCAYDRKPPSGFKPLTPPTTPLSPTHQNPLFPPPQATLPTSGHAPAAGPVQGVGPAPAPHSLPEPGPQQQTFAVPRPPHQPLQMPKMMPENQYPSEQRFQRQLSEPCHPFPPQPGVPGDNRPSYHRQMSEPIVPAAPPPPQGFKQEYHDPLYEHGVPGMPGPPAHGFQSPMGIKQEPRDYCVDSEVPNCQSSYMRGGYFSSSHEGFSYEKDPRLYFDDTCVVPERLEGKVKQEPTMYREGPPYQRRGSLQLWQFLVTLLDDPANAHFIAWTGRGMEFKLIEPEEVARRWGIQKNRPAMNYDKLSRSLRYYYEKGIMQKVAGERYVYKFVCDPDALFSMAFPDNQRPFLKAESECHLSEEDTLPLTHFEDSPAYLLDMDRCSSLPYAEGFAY
Chain of ETV1 (P50549 whole entry): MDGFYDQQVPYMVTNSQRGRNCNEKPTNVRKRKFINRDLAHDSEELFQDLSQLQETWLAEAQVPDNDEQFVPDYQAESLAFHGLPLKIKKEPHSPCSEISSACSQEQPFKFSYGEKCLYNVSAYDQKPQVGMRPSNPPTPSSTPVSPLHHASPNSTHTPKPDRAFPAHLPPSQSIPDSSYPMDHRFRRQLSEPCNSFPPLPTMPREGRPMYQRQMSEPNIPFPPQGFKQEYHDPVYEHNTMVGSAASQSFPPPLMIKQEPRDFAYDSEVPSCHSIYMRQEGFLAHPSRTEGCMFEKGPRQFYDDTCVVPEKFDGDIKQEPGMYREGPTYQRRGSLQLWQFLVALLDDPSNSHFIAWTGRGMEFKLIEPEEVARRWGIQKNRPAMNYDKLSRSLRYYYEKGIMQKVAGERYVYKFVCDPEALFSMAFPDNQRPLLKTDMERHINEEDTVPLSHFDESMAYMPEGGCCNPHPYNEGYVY

TCTTGC
binding signal (FEV): 1.24 fold enrichment (6-mer frequency, TF over GST control)
binding signal (ETV5): 1.39 fold enrichment (6-mer frequency, TF over GST control)
binding signal (HSF1): 1.2 fold enrichment (6-mer frequency, TF over GST control)
binding signal (SPIC): 1.36 fold enrichment (6-mer frequency, TF over GST control)
binding signal (ELF4): 1.32 fold enrichment (6-mer frequency, TF over GST control)
binding signal (ELK4): 1.3 fold enrichment (6-mer frequency, TF over GST control)
binding signal (ETV2): 1.36 fold enrichment (6-mer frequency, TF over GST control)
binding signal (ELF3): 1.4 fold enrichment (6-mer frequency, TF over GST control)
binding signal (CRX): 1.21 fold enrichment (6-mer frequency, TF over GST control)
binding signal (ETV1): 1.4 fold enrichment (6-mer frequency, TF over GST control)

CCTTGC
binding signal (FEV): 1.27 fold enrichment (6-mer frequency, TF over GST control)
binding signal (ETV5): 1.17 fold enrichment (6-mer frequency, TF over GST control)
binding signal (HSF1): 1.04 fold enrichment (6-mer frequency, TF over GST control)
binding signal (SPIC): 1.45 fold enrichment (6-mer frequency, TF over GST control)
binding signal (ELF4): 1.27 fold enrichment (6-mer frequency, TF over GST control)
binding signal (ELK4): 1.2 fold enrichment (6-mer frequency, TF over GST control)
binding signal (ETV2): 1.44 fold enrichment (6-mer frequency, TF over GST control)
binding signal (ELF3): 1.49 fold enrichment (6-mer frequency, TF over GST control)
binding signal (CRX): 1.02 fold enrichment (6-mer frequency, TF over GST control)
binding signal (ETV1): 1.33 fold enrichment (6-mer frequency, TF over GST control)

TCTCGA
binding signal (FEV): 1.23 fold enrichment (6-mer frequency, TF over GST control)
binding signal (ETV5): 1.4 fold enrichment (6-mer frequency, TF over GST control)
binding signal (HSF1): 5.05 fold enrichment (6-mer frequency, TF over GST control)
binding signal (SPIC): 1.35 fold enrichment (6-mer frequency, TF over GST control)
binding signal (ELF4): 1.51 fold enrichment (6-mer frequency, TF over GST control)
binding signal (ELK4): 1.46 fold enrichment (6-mer frequency, TF over GST control)
binding signal (ETV2): 1.27 fold enrichment (6-mer frequency, TF over GST control)
binding signal (ELF3): 1.35 fold enrichment (6-mer frequency, TF over GST control)
binding signal (CRX): 2.28 fold enrichment (6-mer frequency, TF over GST control)
binding signal (ETV1): 1.47 fold enrichment (6-mer frequency, TF over GST control)

ACTCCG
binding signal (FEV): 1.49 fold enrichment (6-mer frequency, TF over GST control)
binding signal (ETV5): 1.44 fold enrichment (6-mer frequency, TF over GST control)
binding signal (HSF1): 1.16 fold enrichment (6-mer frequency, TF over GST control)
binding signal (SPIC): 1.35 fold enrichment (6-mer frequency, TF over GST control)
binding signal (ELF4): 1.58 fold enrichment (6-mer frequency, TF over GST control)
binding signal (ELK4): 1.4 fold enrichment (6-mer frequency, TF over GST control)
binding signal (ETV2): 1.4 fold enrichment (6-mer frequency, TF over GST control)
binding signal (ELF3): 1.33 fold enrichment (6-mer frequency, TF over GST control)
binding signal (CRX): 1.04 fold enrichment (6-mer frequency, TF over GST control)
binding signal (ETV1): 1.47 fold enrichment (6-mer frequency, TF over GST control)

ATAATC
binding signal (FEV): 1.1 fold enrichment (6-mer frequency, TF over GST control)
binding signal (ETV5): 1.17 fold enrichment (6-mer frequency, TF over GST control)
binding signal (HSF1): 2.86 fold enrichment (6-mer frequency, TF over GST control)
binding signal (SPIC): 1.16 fold enrichment (6-mer frequency, TF over GST control)
binding signal (ELF4): 1.13 fold enrichment (6-mer frequency, TF over GST control)
binding signal (ELK4): 1.13 fold enrichment (6-mer frequency, TF over GST control)
binding signal (ETV2): 1.21 fold enrichment (6-mer frequency, TF over GST control)
binding signal (ELF3): 1.15 fold enrichment (6-mer frequency, TF over GST control)
binding signal (CRX): 4.71 fold enrichment (6-mer frequency, TF over GST control)
binding signal (ETV1): 1.12 fold enrichment (6-mer frequency, TF over GST control)

CGATTA
binding signal (FEV): 1.09 fold enrichment (6-mer frequency, TF over GST control)
binding signal (ETV5): 1.08 fold enrichment (6-mer frequency, TF over GST control)
binding signal (HSF1): 2.19 fold enrichment (6-mer frequency, TF over GST control)
binding signal (SPIC): 1.12 fold enrichment (6-mer frequency, TF over GST control)
binding signal (ELF4): 1.14 fold enrichment (6-mer frequency, TF over GST control)
binding signal (ELK4): 1.18 fold enrichment (6-mer frequency, TF over GST control)
binding signal (ETV2): 1.13 fold enrichment (6-mer frequency, TF over GST control)
binding signal (ELF3): 1 fold enrichment (6-mer frequency, TF over GST control)
binding signal (CRX): 3.25 fold enrichment (6-mer frequency, TF over GST control)
binding signal (ETV1): 1.13 fold enrichment (6-mer frequency, TF over GST control)

TAAGAA
binding signal (FEV): 1.05 fold enrichment (6-mer frequency, TF over GST control)
binding signal (ETV5): 1.1 fold enrichment (6-mer frequency, TF over GST control)
binding signal (HSF1): 1.77 fold enrichment (6-mer frequency, TF over GST control)
binding signal (SPIC): 1.21 fold enrichment (6-mer frequency, TF over GST control)
binding signal (ELF4): 1.13 fold enrichment (6-mer frequency, TF over GST control)
binding signal (ELK4): 1.09 fold enrichment (6-mer frequency, TF over GST control)
binding signal (ETV2): 1.2 fold enrichment (6-mer frequency, TF over GST control)
binding signal (ELF3): 1.02 fold enrichment (6-mer frequency, TF over GST control)
binding signal (CRX): 1.96 fold enrichment (6-mer frequency, TF over GST control)
binding signal (ETV1): 1.13 fold enrichment (6-mer frequency, TF over GST control)
